Measurements from PubChem BioAssay AID588432 (Broad Institute, 2011).
Activity calls are given as the source filed them.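 How the source made its calls: active means luciferase inhibitors whose fitted dose curve gives a half-maximal potency within ten times the top tested dose; inconclusive means flat curve with 30 to 70% inhibition, or a poor fit; inactive means the rest.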

Experiment: ADP-Glo luciferase interference without Dyrk1A, dose response, artefact control for Dyrk1A inhibitor project, biochemical, luminescence, cherry-pick, set 04 (AID 588432)
Settings: ADP-Glo luminescence without kinase, luciferase artifact; series mostly up to 12 µM; activity change, negative = inhibition: at the top concentration

Activity change, negative = inhibition, inactive:
Fc1c(-c2ccc3ncnc(NCc4cccs4)c3c2)ccc2c1OCO2 -2.17%
Clc1ccc(Nc2nccc(-c3ccc4c(c3)OCO4)n2)cc1 6.82%
c1cc(-c2ccc3c(c2)OCO3)nc(Nc2ccc3c(c2)OCO3)n1 3.29%
Cc1nc(CN(C)c2ncnc3ccc(-c4ccc5c(c4)OCO5)cc23)cs1 4.71%
FC(F)(F)c1cc(Br)cc(Nc2nccc(-c3ccc4c(c3)OCO4)n2)c1 0.301%
Cc1ccsc1CN(C)c1ncnc2ccc(-c3ccoc3)cc12 -6.33%
O=[N+]([O-])c1cc(Nc2nccc(-c3ccc4c(c3)OCO4)n2)cc(C(F)(F)F)c1 2.67%
Cc1ccc(CN(C)c2ncnc3ccc(-c4ccc5c(c4)OCO5)cc23)o1 -3.45%
Cc1csc(CNc2ncnc3ccc(-c4ccc5c(ccn5C)c4)cc23)c1 -1.83%
CN(Cc1cccs1)c1ncnc2ccc(-c3ccc4c(c3)OCO4)cc12 -1.74%
Cc1cccc(CNc2ncnc3ccc(-c4cccc(Cl)c4)cc23)c1 -1.34%
c1cncc(CNc2nccc(-c3ccc4c(c3)OCO4)n2)c1 6.03%
Cc1csc(CN(C)c2ncnc3ccc(-c4ccc5c(c4)OCO5)cc23)n1 0.986%
Clc1ccc(CNc2nccc(-c3ccc4cn[nH]c4c3)n2)cc1Cl 3.81%
Clc1ccc(CNc2nccc(-c3ccc4c(c3)OCO4)n2)cc1Cl 4.9%
Cc1noc(CN(C)c2ncnc3ccc(-c4ccc5c(c4)OCO5)cc23)n1 -2.83%
c1nc(NCC2CCCOC2)c2cc(-c3ccc4c(c3)OCO4)ccc2n1 (centres undefined) -4.69%
c1cncc(CNc2ccnc(-c3ccc4cn[nH]c4c3)n2)c1 -1.39%
CS(=O)(=O)CCNCc1ccc(-c2ccc3ncnc(Nc4ccc(OCc5cccc(F)c5)c(Cl)c4)c3c2)o1 3.19%
Clc1ccc(CNc2ncncc2-c2ccc3c(c2)OCO3)cc1 4.88%
Cc1nc(CNc2ncnc3ccc(-c4ccc5c(c4)OCO5)cc23)cs1 0.942%
c1csc(CNc2ncnc3ccc(-c4ccc5c(c4)OCO5)cc23)n1 1.31%
Cc1c(-c2ccnc(NCc3cccnc3)n2)sc(=O)n1C 2.54%
Clc1ccc(CNc2ncncc2-c2ccc3c(c2)OCO3)cc1Cl -2.3%
c1cncc(CNc2cc(-c3ccc4c(c3)OCO4)ncn2)c1 -0.561%
CCN(Cc1cccs1)c1ncnc2ccc(-c3ccc4c(c3)OCO4)cc12 4.36%
Cc1ccsc1CNc1ncnc2ccc(-c3ccc4c(c3)OCO4)cc12 -3.91%
Brc1cc(Br)cc(CNc2nccc(-c3ccc4c(c3)OCO4)n2)c1 5.61%
CN(C)c1ccc(-c2nccc(NCc3cccs3)n2)cc1 -2.05%
c1cncc(CNc2ccnc(-c3ccc4[nH]ncc4c3)n2)c1 4.93%
c1cncc(CNc2nccc(-c3ccc4[nH]ncc4c3)n2)c1 -1.45%
COc1cc(-c2ccc3ncnc(NCCc4cnc[nH]4)c3c2)cc(OC)c1OC -4.12%
c1csc(CNc2ncnc3ccc(-c4ccoc4)cc23)c1 0.227%

outcome, inactive:
CCOC(=O)c1ccc(-c2ccc3ncnc(NCc4ccc(C)o4)c3c2)o1
